The campaign covered roughly 5,500 compounds. About 2,000 (36%) were called active. Roughly 18% stayed inconclusive and do not appear here. Rule as the data show it: active = normalized growth mostly below about 0.91 (no sharp cut-off); inconclusive = no clear call, values can overlap the other calls; inactive = mostly above about 0.92. This is one part of the list.
Assay: chemical genetic growth profiling, strain panel (AID 1159580);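 also: tested at 20 µM; growth read once vehicle control cultures reached saturation at 30 °C; 1 = growth at the plate median or of vehicle wells; lower values mean less growth of the strain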
Conditions: growth OD

Measured: normalized growth

CCCCCC(O)C1C(=O)OC(C)C(O)/C=C/C=C/C=C/C=C/C=C(\C)C(O)CC(O)CC(O)CC(O)CC(O)CC(O)CC1O (configuration not stated)
inactive: S. cerevisiae deletion strains, locus YJR075W, strain HOC1, active compounds read low 0.994 | S. cerevisiae deletion strains, locus YKL009W, strain mrt4, active compounds read low 0.999 | S. cerevisiae deletion strains, locus YKL068W, active compounds read low 1.03 | S. cerevisiae deletion strains, locus YKL085W, strain MDH1 (second series), active compounds read low 0.975 | S. cerevisiae deletion strains, locus YKL085W, strain MDH1, active compounds read low 0.975 | S. cerevisiae deletion strains, locus YKL160W, strain elf1, active compounds read low 1.01 | S. cerevisiae deletion strains, locus YKL190W, strain CNB1, active compounds read low 1.01 | S. cerevisiae deletion strains, locus YKR001C, strain vps1, active compounds read low 1.03 | S. cerevisiae deletion strains, locus YKR026C, strain gcn3, active compounds read low 0.966 | S. cerevisiae deletion strains, locus YKR091W, strain srl3, active compounds read low 0.995 | S. cerevisiae deletion strains, locus YLL001W, strain dnm1, active compounds read low 1.01 | S. cerevisiae deletion strains, locus YLL026W, active compounds read low 0.982 | S. cerevisiae deletion strains, locus YLL041C, strain sdh2, active compounds read low 0.994 | S. cerevisiae deletion strains, locus YLR027C, strain aat2, active compounds read low 0.983 | S. cerevisiae deletion strains, locus YLR039C, strain RIC1, active compounds read low 1.08 | S. cerevisiae deletion strains, locus YLR058C, strain SHM2, active compounds read low 1.01 | S. cerevisiae deletion strains, locus YLR102C, strain apc9, active compounds read low 1.02 | S. cerevisiae deletion strains, locus YLR113W, strain HOG1, active compounds read low 0.951 | S. cerevisiae deletion strains, locus YLR221C, strain rsa3, active compounds read low 1 | S. cerevisiae deletion strains, locus YLR258W, strain gsy2, active compounds read low 0.991 | S. cerevisiae deletion strains, locus YLR262C, strain YPT6 (second series), active compounds read low 0.997 | S. cerevisiae deletion strains, locus YLR262C, strain YPT6, active compounds read low 1.09 | S. cerevisiae deletion strains, locus YLR268W, strain sec22, active compounds read low 1.02 | S. cerevisiae deletion strains, locus YLR320W, strain mms22, active compounds read low 0.992 | S. cerevisiae deletion strains, locus YLR330W, strain CHS5, active compounds read low 1.01 | S. cerevisiae deletion strains, locus YLR342W, strain FKS1 (second series), active compounds read low 1.06 | S. cerevisiae deletion strains, locus YLR342W, strain FKS1, active compounds read low 0.983 | S. cerevisiae deletion strains, locus YLR357W, strain rsc2, active compounds read low 0.972 | S. cerevisiae deletion strains, locus YLR370C, strain arc18, active compounds read low 0.982 | S. cerevisiae deletion strains, locus YLR371W, strain rom2, active compounds read low 1.02 | S. cerevisiae deletion strains, locus YLR384C, strain iki3, active compounds read low 0.985 | S. cerevisiae deletion strains, locus YLR418C, strain cdc73, active compounds read low 1.02 | S. cerevisiae deletion strains, locus YML016C, strain PPZ1, active compounds read low 1.01 | S. cerevisiae deletion strains, locus YML032C, strain rad52, active compounds read low 1.04 | S. cerevisiae deletion strains, locus YML120C, strain ndi1, active compounds read low 1 | S. cerevisiae deletion strains, locus YML124C, strain tub3, active compounds read low 1.02 | S. cerevisiae deletion strains, locus YMR058W, strain fet3, active compounds read low 0.997 | S. cerevisiae deletion strains, locus YMR078C, strain ctf18, active compounds read low 1.03 | S. cerevisiae deletion strains, locus YMR125W, strain sto1, active compounds read low 0.959 | S. cerevisiae deletion strains, locus YMR129W, active compounds read low 0.977 | S. cerevisiae deletion strains, locus YMR205C, strain PFK2, active compounds read low 0.955 | S. cerevisiae deletion strains, locus YMR223W, strain ubp8, active compounds read low 1.03 | S. cerevisiae deletion strains, locus YMR231W, strain pep5, active compounds read low 1 | S. cerevisiae deletion strains, locus YMR263W, strain SAP30, active compounds read low 1.01 | S. cerevisiae deletion strains, locus YMR307W, strain GAS1, active compounds read low 1.12 | S. cerevisiae deletion strains, locus YNL067W, strain RPL9B, active compounds read low 1.01 | S. cerevisiae deletion strains, locus YNL071W, strain lat1, active compounds read low 0.996 | S. cerevisiae deletion strains, locus YNL128W, strain TEP1, active compounds read low 0.998 | S. cerevisiae deletion strains, locus YNL153C, strain GIM3, active compounds read low 0.994 | S. cerevisiae deletion strains, locus YNL183C, strain NPR1, active compounds read low 0.928 | S. cerevisiae deletion strains, locus YNL209W, strain ssb2, active compounds read low 0.997 | S. cerevisiae deletion strains, locus YNL233W, strain BNI4, active compounds read low 1 | S. cerevisiae deletion strains, locus YNL248C, strain rpa49, active compounds read low 1.01 | S. cerevisiae deletion strains, locus YNL250W, strain rad50, active compounds read low 1 | S. cerevisiae deletion strains, locus YNL271C, strain bni1, active compounds read low 1.02 | S. cerevisiae deletion strains, locus YNL298W, strain CLA4, active compounds read low 1.02 | S. cerevisiae deletion strains, locus YNL307C, strain MCK1, active compounds read low 1.06 | S. cerevisiae deletion strains, locus YNL322C, strain KRE1 (second series), active compounds read low 0.989 | S. cerevisiae deletion strains, locus YNL322C, strain KRE1, active compounds read low 1.01 | S. cerevisiae deletion strains, locus YNR049C, strain mso1, active compounds read low 0.984 | S. cerevisiae deletion strains, locus YNR052C, strain pop2, active compounds read low 1.02 | S. cerevisiae deletion strains, locus YOL006C, strain TOP1, active compounds read low 1.01 | S. cerevisiae deletion strains, locus YOL012C, strain htz1 1.12 | S. cerevisiae deletion strains, locus YOL147C, strain pex11, active compounds read low 1.02 | S. cerevisiae deletion strains, locus YOR001W, strain rrp6, active compounds read low 1 | S. cerevisiae deletion strains, locus YOR061W, strain CKA2, active compounds read low 1.01 | S. cerevisiae deletion strains, locus YOR069W, strain VPS5, active compounds read low 0.999 | S. cerevisiae deletion strains, locus YOR070C, strain gyp1, active compounds read low 0.989 | S. cerevisiae deletion strains, locus YOR080W, strain dia2, active compounds read low 0.976 | S. cerevisiae deletion strains, locus YOR083W, strain WHI5, active compounds read low 1.01 | S. cerevisiae deletion strains, locus YOR106W, strain vam3, active compounds read low 1.01 | S. cerevisiae deletion strains, locus YOR136W, strain idh2, active compounds read low 1.03 | S. cerevisiae deletion strains, locus YOR144C, strain elg1, active compounds read low 1.03 | S. cerevisiae deletion strains, locus YOR184W, strain ser1, active compounds read low 1.06 | S. cerevisiae deletion strains, locus YOR231W, strain MKK1, active compounds read low 0.954 | S. cerevisiae deletion strains, locus YOR265W, strain rbl2, active compounds read low 0.995 | S. cerevisiae deletion strains, locus YOR270C, strain vph1, active compounds read low 1.01 | S. cerevisiae deletion strains, locus YOR290C, strain snf2, active compounds read low 0.995 | S. cerevisiae deletion strains, locus YOR316C, strain cot1, active compounds read low 1.02 | S. cerevisiae deletion strains, locus YPL051W, strain arl3, active compounds read low 0.996 | S. cerevisiae deletion strains, locus YPL055C, strain LGE1, active compounds read low 1.01 | S. cerevisiae deletion strains, locus YPL078C, strain atp4, active compounds read low 1.01 | S. cerevisiae deletion strains, locus YPL106C, strain sse1, active compounds read low 0.987 | S. cerevisiae deletion strains, locus YPL240C, strain hsp82, active compounds read low 1.02 | S. cerevisiae deletion strains, locus YPL241C, strain CIN2, active compounds read low 1.01 | S. cerevisiae deletion strains, locus YPL256C, strain CLN2, active compounds read low 0.975 | S. cerevisiae deletion strains, locus YPR119W, strain clb2, active compounds read low 1.02 | S. cerevisiae deletion strains, locus YPR141C, strain kar3, active compounds read low 1.03 | S. cerevisiae deletion strains, locus YPR163C, strain tif3, active compounds read low 1.02 | S. cerevisiae deletion strains, locus YPR167C, strain met16, active compounds read low 1.02 | S. cerevisiae deletion strains, strain wtn01, active compounds read low 1.01 | S. cerevisiae strains, strain wild type, active compounds read low 1.01
